Measured values taken from PubChem BioAssay (EPA / NIEHS).
Records with an inconclusive call do not appear. Activity calls are given as the source filed them. How the source made its calls, unless noted: active means hit-call score of the fitted dose curve at least 0.9, where 1 is the maximum; inactive means score below 0.9.

Experiments:
[1] = APR_HepG2_CellCycleArrest_1hr: Apredica 1-hour HepG2 Assay for Cell Cycle Arrest (AID 2282666); details: high-content imaging, actives raise or lower the signal
Summary of the method: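 Cell cycle arrest scored from nuclear DNA content (Hoechst 33342) using high-content imaging of fixed HepG2 cells after 1 h treatment across 0.39–200 uM, in duplicate. Gain or loss fitted relative to 0.5% DMSO.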

[2] = ACEA_ER_80hr: ACEA Biosciences xCELLigence Real-Time Cell Analysis on Estrogen Receptor Agonism for Proliferation (AID 2282667; active means hit-call score of the fitted dose curve at least 0.9, where 1 is the maximum); details: T47D proliferation, impedance (xCELLigence), 80 h
Summary of the method: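 Real-time electrical impedance tracked growth of the human breast line T47D, with the 80 h post-dosing value used. Dosing spanned eight 1:4 steps down from a 100 uM final top concentration, run in duplicate.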

[3] = APR_HepG2_CellLoss_1hr: Apredica 1-hour HepG2 Assay for Cell Loss (AID 2282668); details: high-content imaging;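 further: curves fitted both ways against DMSO so gain or loss of cells counts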
Summary of the method: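 Cell number comes from high-content imaging of Hoechst-labelled nuclei in fixed HepG2 cells. Cells were exposed for 1 h to ten concentrations from 0.39 to 200 uM in 0.5% DMSO. Gain or loss was fitted against DMSO controls.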

[4] = APR_HepG2_p53Act_1hr: Apredica 1-hour HepG2 Assay for p53 Activation (AID 2282671); details: high-content imaging, actives raise or lower the signal
Summary of the method: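 After 1 h exposure (0.39–200 uM, 0.5% DMSO final, duplicates), fixed HepG2 cells were labelled with anti-p53 antibody plus Hoechst nuclear stain. Fluorescence quantified by automated 20x imaging; changes fitted in both directions against DMSO.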

[5] = APR_HepG2_MitoticArrest_1hr: Apredica 1-hour HepG2 Assay for Mitotic Arrest (AID 2282672); details: high-content imaging, actives raise or lower the signal
Summary of the method: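 Ten-point concentration series (0.39 to 200 uM, duplicates, 0.5% v/v DMSO) applied to human HepG2 liver cells for 1 hr. High-content imaging of phospho-histone H3 and Hoechst-stained nuclei after fixation and permeabilization; DMSO-normalised bidirectional fit.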

[6] = APR_HepG2_P-H2AX_1hr: Apredica 1-hour HepG2 Assay for H2AX Phosphorylation (AID 2282673); details: high-content imaging, actives raise or lower the signal
Summary of the method: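 Phospho-H2A.x immunofluorescence (1:200, FITC secondary) plus Hoechst nuclear stain, quantified by high-content imaging in HepG2 after 1 hr compound exposure. Ten concentrations, 0.39 to 200 uM, in duplicate with 0.5% DMSO; fit both directions against DMSO.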

[7] = APR_HepG2_MitoMass_1hr: Apredica 1-hour HepG2 Assay for Mitochondrial Mass (AID 2282674); details: high-content imaging, actives raise or lower the signal
Summary of the method: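 Mitochondrial mass is taken from MitoTracker Red CMXRos (250 nM, 30 min, pre-fixation) fluorescence imaged at 20x in HepG2 cells. Exposure lasted 1 hr across ten concentrations, 0.39 to 200 uM, 0.5% DMSO; DMSO baseline, bidirectional fitting.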

[8] = APR_HepG2_CellCycleArrest_24hr: Apredica 24-hour HepG2 Assay for Cell Cycle Arrest (AID 2282905); details: imaging, actives raise or lower the signal;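 further: cell cycle arrest scored as ratio of 2N to 4N nuclear DNA content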
Summary of the method: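 Readout: Hoechst 33342 nuclear DNA content by high-content fluorescent imaging, six images/well, 20x. Human HepG2 liver cells, 24 hr compound exposure, 0.39–200 uM, final DMSO 0.5% v/v. Gain or loss fitted relative to DMSO baseline.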

[9] = APR_HepG2_CellLoss_24hr: Apredica 24-hour HepG2 Assay for Cell Loss (AID 2282908); details: high-content imaging
Summary of the method: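 Read-out: Hoechst 33342-stained nuclei counted by automated fluorescence imaging after formaldehyde fixation and Triton permeabilization. Ten concentrations, 0.39 to 200 uM, duplicate wells, 0.5% DMSO final. Gain or loss of signal fitted relative to DMSO baseline.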

[10] = APR_HepG2_MitoticArrest_24hr: Apredica 24-hour HepG2 Assay for Mitotic Arrest (AID 2282910); details: high-content imaging, actives raise or lower the signal
Summary of the method: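 HepG2, 24 hr dosing, 0.39–200 uM, 0.5% DMSO final. Formaldehyde-fixed, Triton-permeabilised, anti-phospho-histone H3 plus Hoechst. ArrayScan imaging at 20x; bidirectional fit vs DMSO baseline.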

[11] = APR_HepG2_MitoMembPot_24hr: Apredica 24-hour HepG2 Assay for Mitochondrial Membrane Potential (AID 2282911); details: imaging, actives raise or lower the signal
Summary of the method: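 Cells are dosed for 24 hr across 0.39 to 200 uM with solvent held at 0.5% DMSO. They are then stained with 250 nM MitoTracker Red CMXRos for 30 min, fixed in 3.7% formaldehyde and imaged.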

[12] = APR_HepG2_MitoMass_24hr: Apredica 24-hour HepG2 Assay for Mitochondrial Mass (AID 2282912); details: high-content imaging, actives raise or lower the signal
Summary of the method: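 HepG2, 24 hr dosing, 10 concentrations 0.39–200 uM in duplicate, DMSO 0.5% final. MitoTracker Red CMXRos 250 nM, 30 min pre-fix; 3.7% formaldehyde fix. Imaging-based fluorescence intensity; gain/loss fit vs DMSO baseline.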

[13] = APR_HepG2_p53Act_24hr: Apredica 24-hour HepG2 Assay for p53 Activation (AID 2282913); details: high-content imaging, actives raise or lower the signal;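 further: p53 protein immunofluorescence averaged per cell in HepG2 with Hoechst nuclei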
Summary of the method: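 Human HepG2 liver cells; 24 hr cpd treatment, 0.39–200 uM, 0.5% DMSO final. Fixed in 3.7% formaldehyde, permeabilized with 0.5% Triton X-100, stained with anti-p53/Cy5 plus Hoechst 33342. Six images per well at 20x; gain or loss vs DMSO.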

[14] = APR_HepG2_CellCycleArrest_72hr: Apredica 72-hour HepG2 Assay for Cell Cycle Arrest (AID 2282914); details: high-content imaging, actives raise or lower the signal
Summary of the method: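 Read-out is Hoechst-stained nuclear DNA content measured by automated fluorescence imaging (20x, six images per well), fitted in both directions relative to DMSO. Human HepG2 liver cells received 0.39–200 uM compound for 72 hr at 0.5% v/v DMSO.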

[15] = APR_HepG2_MicrotubuleCSK_24hr: Apredica 24-hour HepG2 Assay for Microtubule CSK Stabilty (AID 2282909); details: HepG2 microtubule cytoskeleton imaging, actives raise or lower the signal
Summary of the method: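 Read-out: alpha-tubulin immunofluorescence intensity by automated high-content imaging of fixed HepG2 cells after 24 h compound treatment. Ten concentrations, 0.39 to 200 uM, in duplicate; DMSO 0.5% v/v. Taxol positive control; DMSO-normalized bidirectional curve fitting.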

[16] = APR_HepG2_StressKinase_1hr: Apredica 1-hour HepG2 Assay for Stress Kinase (AID 2282906); details: HepG2 stress kinase (phospho-c-Jun) imaging, actives raise or lower the signal
Summary of the method: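 High-content imaging of phospho-c-Jun immunostaining (with Hoechst nuclear identification) after a 1 h exposure of HepG2 cells to 10 concentrations from 0.39 to 200 uM, final DMSO 0.5%. Fitted bidirectionally against DMSO.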

[17] = APR_HepG2_MitoMembPot_1hr: Apredica 1-hour HepG2 Assay for Mitochondrial Membrane Potential (AID 2282675); details: imaging, actives raise or lower the signal
Summary of the method: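 Mitochondrial membrane potential read as MitoTracker Red CMXRos intensity by automated imaging of fixed HepG2 cells. Dye at 250 nM for 30 min pre-fixation; compounds 0.39 to 200 uM for 1 hour, duplicate wells, 0.5% DMSO.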

[18] = APR_HepG2_NuclearSize_1hr: Apredica 1-hour HepG2 Assay for Nuclear Size (AID 2282670); details: high-content imaging, actives raise or lower the signal
Summary of the method: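 Nuclear size measured by high-content imaging of Hoechst 33342 nuclear stain after formaldehyde fixation; human HepG2 line exposed 1 hr to compounds at 0.39–200 uM in 0.5% DMSO, with bidirectional curve fitting relative to DMSO.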

[19] = APR_HepG2_NuclearSize_24hr: Apredica 24-hour HepG2 Assay for Nuclear Size (AID 2282907); details: high-content imaging, actives raise or lower the signal
Summary of the method: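 Read-out: nuclear diameter from Hoechst 33342 (2 ug/mL) imaging of fixed HepG2 cells, 20x, six fields/well. Compounds ran at 0.39–200 uM for 24 hr, 0.5% DMSO final. Gain or loss was fitted bidirectionally relative to the DMSO baseline.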

Measured: AC50

CCOc1nc(C(Cl)(Cl)Cl)ns1
not listed: [15] | [16] | [17] | [18] | [19]
inactive: all other assays above

C=CCOC(=O)C(C)(C)OC(=O)c1cc(-n2c(=O)cc(C(F)(F)F)n(C)c2=O)ccc1Cl
not listed: [16] | [17] | [18] | [19]
inactive: all other assays above

COCc1cnc(C2=NC(C)(C(C)C)C(=O)N2)c(C(=O)O)c1 (stereo not given)
not listed: [4] | [13] | [15] | [17] | [18] | [19]
inactive: all other assays above

CC(C)C1(C)N=C(c2ncccc2C(=O)O)NC1=O (stereo not given)
not listed: [5] | [18] | [19]
inactive: all other assays above

CSC(=O)c1c(C(F)F)nc(C(F)(F)F)c(C(=O)SC)c1CC(C)C
not listed: [15] | [16] | [18] | [19]
inactive: all other assays above

COCC(=O)N(c1c(C)cccc1C)C(C)C(=O)OC (stereo not given)
not listed: [5] | [16] | [17] | [19]
inactive: all other assays above

CC1(C)C(C(=O)OC(C#N)c2cccc(Oc3ccccc3)c2)C1(C)C (stereo not given)
not listed: [5] | [16] | [17] | [19]
inactive: all other assays above

CC(C)N1C(=O)c2ccccc2NS1(=O)=O
active: [1] 0.0592 µM
not listed: [17] | [18] | [19]
inactive: all other assays above

CN=C=S
active: [8] 69.2 µM | [14] 54.7 µM
not listed: [5] | [15] | [18]
inactive: all other assays above
